Shown are actives, neighbours in structure and some others; about 19% of the full set was active somewhere.
KB-V1 MDR tox – KB-V1 MDR subline cytotoxicity | KB-V1 MDR cells viability, CellTiter-Glo, 72 h | Potency, µM (highest dose often 46.1 µM), actives largely listed as cytotoxic | actives 3.4% (n = 400,000); note: nearly all actives have a fitted effect of over 60% in size
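Compound-treated KB-V1 multidrug-resistant cells, 72 h, 37 degrees C; viability by CellTiter-Glo. Fitted qHTS curves give the values.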
HT1080-NT tox – kills 2HG-producing HT-1080-NT fibrosarcoma cells; HT-1080-NT fibrosarcoma viability, CellTiter-Glo ATP luminescence, 48 h; Potency, µM (doses to about 46.1 µM), for the others: at the highest dose activity, negative = less viability, actives largely listed as cytotoxic; actives 1.6% (n = 360,000); AID 686970;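 note: NT is the 2HG producing partner of a matched IDH1 knockdown line; 0% = DMSO-treated cells and -100% = media-only wells without cells; nearly all actives have a fitted effect of over 55% in size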
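Read-out is CellTiter-Glo luminescence after 10 minutes at room temperature, following 48 hours' compound treatment of HT-1080-NT cells (750 cells/well, RPMI, 5% FBS, 37 degrees C).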
KB-3-1 tox – kills parental KB-3-1 adenocarcinoma cells; KB-3-1 viability, CellTiter-Glo ATP luminescence, 72 h; Potency, µM (highest dose often 46.1 µM), hits mostly cytotoxic; actives 1.4% (n = 400,000); note: nearly all actives have a fitted effect of over 60% in size
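Cytotoxicity measured as CellTiter-Glo luminescence after 72 h at 37 C. Compound titrations were pinned onto drug-naive KB-3-1 parental adenocarcinoma cells grown in DMEM with 10% FBS, and normalized data fitted to concentration-response curves.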
TDP1 cell noCPT – qHTS for Inhibitors of human tyrosyl-DNA phosphodiesterase 1 (TDP1): qHTS in cells in absence of CPT; DT40 Tdp1-/- hTDP1 cells, no CPT, ATP luminescence, 48 h; Potency, µM (series often up to 46.2 µM), without a hit: at the top dose activity change, negative = growth inhibition, most hits filed as inhibitors; actives 15% (n = 420,000); note: nearly all actives have a fitted effect of over 55% in size
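A cellular qHTS used chicken DT40 cells lacking endogenous Tdp1 but carrying stably transfected human TDP1. Compounds were applied without camptothecin, and cell growth kinetics were judged by ATP-dependent luminescence after ≥48 hr.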
HT1080 IDH1KD tx – HT-1080 IDH1 knockdown cell toxicity (counter line); actives 2% (n = 360,000); Potency, µM (highest dose often 46.1 µM), for the others: at the top dose activity, negative = toxicity, most hits filed as cytotoxic; HT-1080 IDH1 knockdown viability, ATP luminescence, 48 h; AID 686971;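 note: 0% = DMSO wells and -100% = cell-free medium wells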
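Assay cells: HT-1080 with IDH1 knockdown, 750 per well, RPMI/5% FBS. Exposure: 48 h at 37 °C following 2 h pre-incubation. Read: CellTiter-Glo luminescence; fitted concentration-response, curve class assigned.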
TDP1 cell CPT – DT40-hTDP1 cell growth loss with CPT. chicken DT40 Tdp1-/-;hTDP1 cells + 20 nM CPT, ATP luminescence, 48 h. Potency, µM (series often up to 46.2 µM), without a hit: top-dose activity change, negative = growth inhibition, most hits filed as inhibitors. actives 12% (n = 420,000). AID 686979; note: nearly all actives have a fitted effect of over 55% in size
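Cell growth measured by CellTiter-Glo luminescence after a minimum 48 h, 37 C compound exposure with 20 nM CPT in Tdp1-knockout DT40 cells stably expressing hTDP1, seeded 400/well; qHTS titration format.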
* marks the source's active call; other numbers are inactive results; i = inactive; ? = inconclusive; . = no result shown; ! = not confirmed by another sample; [ ] = another dose, or the depositor's remark. Calls come from the whole dose curve; as a rule, active = well fitted curve in the direction sought with a large enough effect; inconclusive = small, poorly fitted or top-dose-only effect, or another doubt; inactive = no such curve, though single readings can be large; an effect the other way counts as inactive or inconclusive. Unless noted, % is set by controls: 0 for no effect and ±100 for the full control effect; potency is the fitted concentration of half-maximal effect.

SMILES	KB-V1 MDR tox	HT1080-NT tox	KB-3-1 tox	TDP1 cell noCPT	HT1080 IDH1KD tx	TDP1 cell CPT
NC(=O)CC(NC(=O)c1ccccc1)c1ccc(N2CCN(c3ccccn3)CC2)c([N+](=O)[O-])c1 (stereo not drawn)	i	9%	i	21µM*	12%	21µM*
COc1cccc2c1Oc1ncccc1N(C(=O)CCC(=O)NCc1ccc(OC(C)C)cc1)C2	i	.	i	?	.	?
COc1cccc(C(=O)c2sc(Nc3ccc(C)cc3C)c(S(=O)(=O)c3ccccc3)c2N)c1	i	.	i	-30%	.	-10%
COC(=O)C1CCN(c2nc(CN(C)C3CCOC3)nc3cc(OC)c(OC)cc23)CC1 (stereo not drawn)	.	.	.	-26%	.	11%[9.04 µM]
Cc1cc(SCC(=O)c2cccs2)nc2c(C)cccc12	?	4%	i	-13%	-9%	7%
CCN(CC)S(=O)(=O)c1cccc(N=Nc2sc(N)nc2C)c1	i	-25%	i	-29%	-28%	?
CCCOC(=O)c1ccc(Oc2cn[nH]c2-c2ccc(OC)cc2O)cc1	?	21µM*	?	21µM*	18µM*	15µM*
COC(=O)c1cn(CCOc2ccccc2OC)c2ccccc12	?	-16%	?	15µM*	-27%	18µM*
CCCOC(=O)c1cccc(Nc2nc(C(=O)OCC)nc3ccccc23)c1	?	.	i	13µM*	.	16µM*
CCCCCCSc1cc(-c2nc3ccc(C)cn3c2NCc2ccccc2)ccc1OC	13µM*!	?	?	9.2µM*	?	23µM*
O=C(CCN1CCN(c2ccccn2)CC1)Nc1ccc(F)cc1	i	9%	i	-5%	10%	-17%
CCCC(=O)n1nc(-c2ccco2)nc1NCc1ccccc1Cl	?	.	i	-1%	.	-26%
O=C(C[n+]1ccccc1Cl)c1ccc2ccccc2c1	i	.	i	?	.	?
CCOc1ccc(S(=O)(=O)N2CCN(c3nc(-c4ccccc4)nc4ccccc34)CC2)cc1OCC	i	.	i	?	.	?
COc1ccc(NC(=O)c2c(C)oc3ccc(O)c(CN4CCN(Cc5ccccc5)CC4)c23)cc1	.	.	.	12µM*	.	21µM*
COc1ccc(CCN(Cc2cccs2)S(=O)(=O)c2ccc(S(=O)(=O)N3CCC(C)CC3)cc2)cc1OC	i	5%	i	?	4%	-28%
COc1ccc2cc3cc(C(=O)Nc4ccccc4N4CCN(C)CC4)oc3nc2c1	12µM*	2%	?	4.6µM*	7%	4.6µM*
O=C1c2ccccc2C(=O)c2c1cccc2N1CCCC1	15µM*	-15%	i	8.2µM*	-17%	?
CCOC(=O)N1CCc2c(sc(NCc3ccc(N(C)C)cc3)c2C(=O)Nc2ccc(OC)cc2)C1	.	.	.	?	.	21µM*
Nc1ccc(Oc2ccc3nc(-c4ccccc4)c(-c4ccc([N+](=O)[O-])cc4)nc3c2)cc1	i	-1%	i	?	-1%	16µM*
Cc1nc(NCCc2ccc(Cl)cc2)c2nnn(Cc3ccccc3)c2n1	i	-1%	i	0%	8%	8%
Cc1cccc(NC(=O)CSc2ccc3nnc(-c4cccnc4)n3n2)c1	i	-8%	?	-27%	-15%	-17%
O=C(O)c1ccccc1NS(=O)(=O)c1cccc(-n2sc3ccccc3c2=O)c1	?	-5%	i	8.2µM*	?	15µM*
